# The list is not random: actives were taken first. Their share in the collection is about 2.5%.
# TMEM16A act: activates or potentiates the mouse TMEM16A chloride channel; Q8BHY3; HEK293 TMEM16A/YFP-H148Q/I152L, iodide quench fluorescence; hits give low values; B-score at 10 µM; hit rate 0.3% among 340,000;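 active means fluorescence-ratio B-score plate-corrected deviation score at least 3 library SD below zero, with starting fluorescence score within 5 deviations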;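 further: channel opened by trigger with iodide after compound preincubation; score built on the fluorescence ratio of max minus min over baseline; more negative score means more quench and so TMEM16A activation or potentiation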
# Target sequence (Q8BHY3 whole entry, looked up): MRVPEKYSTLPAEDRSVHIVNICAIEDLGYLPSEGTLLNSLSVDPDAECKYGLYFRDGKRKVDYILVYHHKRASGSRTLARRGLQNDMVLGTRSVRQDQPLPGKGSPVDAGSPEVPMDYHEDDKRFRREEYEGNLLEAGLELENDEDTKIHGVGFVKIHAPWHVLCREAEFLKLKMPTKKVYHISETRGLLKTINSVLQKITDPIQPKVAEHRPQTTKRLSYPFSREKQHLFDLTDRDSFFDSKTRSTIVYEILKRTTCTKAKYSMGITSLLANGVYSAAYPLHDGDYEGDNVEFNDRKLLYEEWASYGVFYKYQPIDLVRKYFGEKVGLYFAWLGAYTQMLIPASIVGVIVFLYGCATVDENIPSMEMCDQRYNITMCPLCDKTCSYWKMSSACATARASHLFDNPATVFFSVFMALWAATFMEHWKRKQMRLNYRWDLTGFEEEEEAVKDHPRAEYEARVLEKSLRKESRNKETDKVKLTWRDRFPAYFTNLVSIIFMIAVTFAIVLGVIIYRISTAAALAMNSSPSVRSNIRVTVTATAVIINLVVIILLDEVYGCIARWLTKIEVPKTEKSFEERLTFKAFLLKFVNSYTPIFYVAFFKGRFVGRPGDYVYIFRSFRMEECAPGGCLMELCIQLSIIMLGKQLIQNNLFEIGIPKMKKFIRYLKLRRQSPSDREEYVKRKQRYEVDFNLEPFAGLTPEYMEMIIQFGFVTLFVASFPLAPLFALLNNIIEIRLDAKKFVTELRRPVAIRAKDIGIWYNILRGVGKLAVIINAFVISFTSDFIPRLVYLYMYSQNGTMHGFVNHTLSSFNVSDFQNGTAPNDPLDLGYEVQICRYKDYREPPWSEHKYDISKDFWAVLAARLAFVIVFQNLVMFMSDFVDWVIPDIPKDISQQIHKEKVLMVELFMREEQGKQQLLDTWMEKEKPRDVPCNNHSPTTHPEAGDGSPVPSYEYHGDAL
# Jurkat NFkB inh: lowers PMA/ionomycin-induced NF-kB signal in Jurkat cells | PMA/ionomycin-induced NF-kB luciferase reporter, luminescence | inhibition, % at 4 µM | hit rate 0.53% among 330,000 | AID 435003; in the data active means inhibition above about 50%
# TMEM16A inh: mouse TMEM16A channel inhibition, primary screen; Q8BHY3; HEK293 TMEM16A/YFP iodide influx fluorescence, ionomycin; normalized B-score (activity score, 25-100; higher = stronger inhibition) at 10 µM; hit rate 1.2% among 310,000;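 active means ratio plate-corrected score three or more library SD toward inhibition, starting fluorescence score within five deviations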;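 further: score derived from kinetic fluorescence span divided by baseline fluorescence per well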
# 697 NFkB inh: inhibitors of the PMA/ionomycin-induced NF-kB reporter in 697 B cells. inhibition, % at 4 µM. hit rate 0.33% among 330,000. 697 B-cell NF-kB luciferase reporter, 16 h; in the data active means inhibition above about 35%
# aSyn 5UTR inh: 5' untranslated region of α-synuclein, MLPCN primary screen. alpha-synuclein 5'UTR reporter, inhibitor activity. inhibition, % (tested at 7.5 µM). hit rate 0.82% among 300,000. AID 1813; in the data active means inhibition above about 60%;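 further: H4 neuroglioblastoma cells stably carrying SNCA 5'UTR luciferase fusion; 0% = DMSO wells and 100% = positive control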
# KLF5 inhibitor: suppresses KLF5 promoter-driven expression. hit rate 0.23% among 290,000. inhibition, % at 5 µM. AID 1700. DLD-1 KLF5 promoter-luciferase reporter, luminescence;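 active means inhibition above a per-plate limit of that plate's mean compound inhibition plus 3 SD, cut at about 60% in these data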;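 further: 0% = DMSO wells and 100% = LY294002 at 200 µM; higher means less KLF5 promoter-driven luciferase light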
# TMEM16A reconf: reconfirmed blocker of mouse TMEM16A calcium-activated chloride channel. shares compounds with TMEM16A inh. HEK293 TMEM16A/YFP-H148Q, iodide quench fluorescence; ionomycin added to raise cell calcium. inhibition, % at 10 µM. hit rate 39% among 2,300. AID 652189;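 active means mean duplicate percent inhibition, scaled so buffer wells are 0 and the reference blocker 100, over three buffer SD above buffer mean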
# TMEM16A Ca cntr: calcium mobilization counter-screen hit for TMEM16A inhibitor series; shares compounds with TMEM16A inh; TMEM16A/YFP HEK293, Fluo4 calcium mobilization; calcium response (% of ionomycin), % at 10 µM; hit rate 2% among 2,300;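 active means duplicate-averaged calcium signal over 20% of the ionomycin maximum, relative to buffer baseline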;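 further: each well's signal is peak minus trough fluorescence divided by its pre-addition baseline; 0% = buffer wells and 100% = ionomycin wells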
# YFP-HEK293 quench: counter-screen for TMEM16A inhibitors: effect in parental YFP-HEK293 cells; shares compounds with TMEM16A inh; iodide YFP quench, ionomycin; YFP ratio F(max-min)/F0 at 10 µM; 2,300 tested, under 10 active; AID 652233;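 active means yellow fluorescent protein signal ratio exceeding the buffer control mean by over 5 SD of those controls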;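 further: ratio is mean of duplicate wells from kinetic YFP trace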
# ClC-1 rat inh: rat ClC-1 inhibition, TMEM16A specificity screen; CHO ClC-1-YFP, iodide influx fluorescence quench; iodide control reads 0, buffer control 100; ratio percent, % at 10 µM; shares compounds with TMEM16A inh; 2,300 tested, under 10 active; AID 652236;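 active means duplicate-mean ratio percent above the mean of iodide-only control wells, which defines zero, plus 5 of their SD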;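 further: higher percent means stronger block of ClC-1 iodide influx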
# * = called active by the depositor; i = inactive; . = no result shown.
SMILES,TMEM16A act,Jurkat NFkB inh,TMEM16A inh,697 NFkB inh,aSyn 5UTR inh,KLF5 inhibitor,TMEM16A reconf,TMEM16A Ca cntr,YFP-HEK293 quench,ClC-1 rat inh
O=S(=O)(c1ccc(C2CCCCC2)cc1)N1CCCC1,i,12.4,25*,12.4,2.2,-32.5,i,i,-0.827,0.5
COC(/C(=N/O)c1ccc(Cl)cc1)c1ccccc1 (configuration not stated),i,5.2,100*,-52.6,-7.9,-21.8,25.5%*,i,-1.28,-25.5
O=C1OCCC1Sc1nnc(-c2ccccc2)o1 (configuration not stated),.,2.0,i,-16.0,13.0,7.1,.,.,.,.
COc1ccc(CCNc2nc(C)nc3c2oc2ccccc23)cc1OC,i,-3.5,i,-32.0,-2.9,6.0,.,.,.,.
Fc1ccc(Nc2nnc(C(F)(F)F)s2)cc1Cl,-6.76*,12.6,100*,-3.5,22.4,-36.5,49.0%*,i,-1.26,-43.0
C=CCSc1nccc(-c2nn(-c3ccc(C)cc3)ccc2=O)n1,i,49.6,i,-60.2,60.8,20.4,.,.,.,.
CCC(C)(C)n1nnnc1CN(Cc1ccc(Cl)cc1)Cc1ccco1,i,-5.5,25*,-6.0,-7.2,-13.1,22.5%*,i,-1.1,-15.5
CCOC(=O)N1CCC(N2Cc3cccc(C(=O)Nc4ccccc4OC)c3C2=O)CC1,i,12.6,i,8.3,28.9,-15.6,.,.,.,.
CC1CN(C(=O)c2ccc(Br)c(S(=O)(=O)N3CCOCC3)c2)CC(C)O1 (configuration not stated),i,4.9,.,-6.3,.,.,.,.,.,.
Cc1ccccc1NC(=S)NNC(=O)c1ccoc1C,i,-36.7,100*,-17.3,-33.9,-82.9,i,i,-0.9,-9.0
COc1ccccc1N1CCN(C(=O)CSc2nnc3n2C(C)(C)Cc2ccccc2-3)CC1,i,32.1,25*,-38.9,.,3.6,i,i,-1.09,-4.0
CC(C)(CNC(=O)c1cccs1)N1CCOCC1,i,-8.1,.,14.1,.,.,.,.,.,.
CN(C)c1ccccc1C(=O)N1CCCC(C(=O)c2ccc3ccccc3c2)C1 (configuration not stated),i,-7.6,100*,0.6,11.5,-7.7,i,i,-1.23,-8.0
COC(=O)CCc1cccc(CCC(=O)OC)c1,i,7.1,25*,20.3,4.7,3.5,i,i,-0.966,-8.5
Cc1cc(C(=O)CSc2nnc(-c3cccs3)o2)c(C)n1-c1ccccc1,i,15.9,100*,-6.0,-15.2,-3.3,i,i,-1.28,-6.0
COc1c(O)c(O)c2oc(-c3ccccc3)cc(=O)c2c1OC,i,2.9,i,-2.4,-5.9,-23.1,.,.,.,.
CCCN(CCC)CCN1C(=O)C2C(C(=O)Nc3cccc(SC)c3)C3C=CC2(O3)C1C(=O)NC1CCCCC1 (configuration not stated),i,-29.5,100*,-18.1,-0.7,-30.0,i,i,-1.1,-1.0
Cc1cc(NC(C)c2ccccc2)n2ncc(-c3ccccc3)c2n1 (configuration not stated),i,-77.6,100*,-223.9,-83.0,-174.8,i,i,-0.934,-6.5
CC(C)n1nnnc1-c1cc(Cl)cc(Cl)c1,i,11.5,i,11.5,19.0,-26.5,.,.,.,.
COc1ccc(-c2sc(Nc3ccccc3)n[n+]2-c2ccccc2)cc1Br,i,-22.2,i,2.6,.,.,.,.,.,.
Cc1ccc(C(=O)NC(C)c2ccc(-n3ccnc3)cc2)o1 (configuration not stated),i,3.8,i,-0.9,-3.4,.,.,.,.,.
CCc1c(C(=O)Nc2ccc(OC)cc2)[nH]c(C)c1C(C)=O,i,-10.0,25*,15.1,-93.1,4.8,i,i,-0.957,-7.5
CCc1ccc(S(=O)(=O)NCCc2csc(-c3ccccc3)n2)s1,i,-1.0,100*,-1.9,2.2,-18.1,i,i,-1.07,-26.0
Cc1c(C(=O)N2CCCCC2)c(S(=O)(=O)NCCc2ccc(S(N)(=O)=O)cc2)c(C)n1C,i,6.8,i,12.8,9.3,-27.8,.,.,.,.
Cc1nc(C)c(-c2csc(Nc3ccc(F)cc3)n2)s1,i,-41.1,25*,-76.5,-152.2,-81.2,21.0%*,i,-1.02,-5.5
SMILES,TMEM16A act,Jurkat NFkB inh,TMEM16A inh,697 NFkB inh,aSyn 5UTR inh,KLF5 inhibitor,TMEM16A reconf,TMEM16A Ca cntr,YFP-HEK293 quench,ClC-1 rat inh
CCOC(=O)c1ccc(CC2S/C(=C(\C#N)C(C)=O)NC2=O)cc1 (configuration not stated),i,2.5,i,-12.3,-8.5,-6.4,.,.,.,.
Nc1nc(-c2cc(-c3ccccc3)no2)cs1,i,-91.5,i,-197.7,-173.6,-159.4,.,.,.,.
CC(C)C(=O)N1CCN(c2nc(-c3ccc(Cl)cc3)cs2)CC1,i,-4.8,25*,-1.6,-7.9,-23.3,33.5%*,i,-1.09,-12.0
CC1CCCN(C(=O)Cc2cn(Cc3cccc(Cl)c3)c3ccccc23)C1 (configuration not stated),i,-6.7,100*,10.0,6.7,-32.7,24.0%*,i,-1.11,-14.5
N#Cc1c(-c2ccc(Cl)cc2)n(O)c2ccccc12,i,.,.,.,.,.,.,.,.,.
FC(F)(F)c1cccc(NC(=S)Nc2ccc(Cl)c(Cl)c2)c1,i,14.2,i,15.5,-17.7,-13.2,.,.,.,.
CS(=O)(=O)C1=NSC2=NC(=O)/C(=C\c3cccn3-c3ccccc3Cl)C(=N)N21,i,-33.3,i,-23.9,-2.1,-10.1,.,.,.,.
CCc1ccc(OC)c(S(=O)(=O)NCc2cccs2)c1,i,-9.2,.,-11.0,.,.,.,.,.,.
COc1cccc(NC(=O)c2cc3cccc(OC)c3o/c2=N\O)c1,.,-117.0,i,-210.8,-80.8,-125.6,.,.,.,.
CCOC(=O)c1cc2ccccc2n1CCN(CC)CC,i,-12.1,25*,10.0,-14.8,-21.3,i,i,-1.19,-7.0
